Results on 14 compounds are retold here after PubChem BioAssay.

SMILES strings stand for the structures. Active and inactive are the calls of the source.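 How the source made its calls, unless noted: active means inhibition of the reporter signal at or above 50%; inactive means inhibition below 50%.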

Experiment [1] in a line: inhibitors of TNFa-induced NFkB p65 translocation, primary screen, imaging, HUVEC, MLSMR starter and 10KST1 sets (AID 438;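 active means inhibition above 20% together with a positive visual image hit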;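 further: compound added about 3h40 before a 20 min TNFalpha stimulation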;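 on inhibition: signal is the nuclear over cytoplasmic p65 intensity ratio per well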). The note with it: HUVEC TNFa-induced p65 nuclear translocation; cell count: measured here: nuclei count (cytotoxicity indicator), at 2.08 µM; inhibition: at 2 µM, stronger effect = higher value, 0% TNFa-plus-vehicle, 100% no-TNFa wells.
Experiment [2] is described as follows: inhibitors of mutant huntingtin aggregation, primary screen, imaging, exon1htt(103Q)mCFP cells, high-content imaging (AID 483;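 active means visual image review flags a hit and inhibition of aggregation exceeds 20%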;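 further: compound exposure lasted 3 days before fixation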;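 on nuclei count: percent of the per-plate median nuclei count of sample wells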). The note with it: exon1htt(103Q)mCFP cell line, aggregate imaging, at 2 µM; inhibition of aggregation: stronger effect = higher value; nuclei count: measured here: cell count, toxicity.
Experiment [3] in a line: inhibitors of E-selectin induction by TNFa, primary screen, imaging, HUVEC, immunofluorescence, MLSMR starter and 10KST1 sets (AID 487;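 active means visually confirmed hit in the image check and inhibition above 20%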;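 on inhibition: signal is fraction of cell area covered by stained E-selectin grains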;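 on nuclei count: 100% = median nuclei count of all wells on the same plate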). The note with it: HUVEC TNFalpha-induced E-selectin immunofluorescence imaging, at 2 µM; inhibition: stronger effect = higher value; nuclei count: measured here: cell number, toxicity.
Experiment [4] addresses Voltage-gated potassium channel subunit beta-2 (Rattus norvegicus) (UniProt P62483). The experiment in a line: KvBeta enzyme negative modulators, primary screen, biochemical, NADPH fluorescence (AID 622;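 active means fluorescence slope higher than the sample average by over 3 SD, cut at about -0.22 in these data, passing the limit was not always enough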;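 further: slope of raw intensity against log time taken from 70 to 1610 s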). Particulars: recombinant KvBeta, 4-cyanobenzaldehyde reduction, at 10 µM, stronger effect = higher value.
Experiment [5] shares this target. The experiment in a line: KvBeta positive modulators, primary screen, biochemical, NADPH fluorescence (AID 623;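 active means NADPH fluorescence slope more negative than the mean of all samples by about 3 SD, 99.7% confidence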;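 further: fluorescence intensity change per second fitted from 20 to 320 s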). Particulars: Recombinant KvBeta, NADPH fluorescence decrease slope, 10 min; at 10 µM; stronger effect = lower value.
Experiment [6] deals with Alpha-2C adrenergic receptor (Homo sapiens) (UniProt P18825). The experiment in a line: modulators of alpha2C/GIRK thallium flux, primary screen, cell-based, HEK293 alpha2C/GIRK1/2 (AID 624;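 active means fluorescence slope after compound addition differing from the mean of all screened samples at 99.7% confidence, in either direction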;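 further: slope of fluorescence ratio to pre-addition baseline per second over 15 to 24 s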). Particulars: thallium flux BTC fluorescence, at 10 µM, actives lie on both sides.
Alpha-2C adrenergic receptor (Homo sapiens), sequence (P18825 whole entry, looked up): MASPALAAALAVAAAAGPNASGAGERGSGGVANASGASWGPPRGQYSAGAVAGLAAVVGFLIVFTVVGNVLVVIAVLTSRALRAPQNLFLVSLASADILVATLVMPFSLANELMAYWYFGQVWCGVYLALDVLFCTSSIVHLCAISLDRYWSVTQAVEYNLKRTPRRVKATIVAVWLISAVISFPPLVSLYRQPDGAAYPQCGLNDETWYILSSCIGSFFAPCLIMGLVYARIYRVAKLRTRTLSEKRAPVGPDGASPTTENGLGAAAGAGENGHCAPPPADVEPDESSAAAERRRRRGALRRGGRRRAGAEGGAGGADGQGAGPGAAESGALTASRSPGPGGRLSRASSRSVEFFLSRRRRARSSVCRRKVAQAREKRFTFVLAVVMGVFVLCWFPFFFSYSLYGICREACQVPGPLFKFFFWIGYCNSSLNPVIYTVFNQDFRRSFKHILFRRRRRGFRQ
Experiment [7] in a line: inhibitors of Sendai virus-induced IRF3 signaling, primary screen, TLR/RLR signaling modifier project, cell-based, Sendai virus stimulus, luciferase, 10K MLSCN set (AID 602276;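 active means inhibition at or above 50% at 10 µM; inactive means inhibition below 50%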;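 further: firefly luciferase from ISG56 promoter only with Renilla not read in this screen; 0% = Sendai virus plus DMSO and 100% = medium plus DMSO without virus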). The note with it: HEK293 RL24 IRF3 luciferase reporter, at 10 µM, stronger effect = higher value.
Experiment [8] can be described thus: inhibitors of poly I:C-induced TLR3 signaling, primary screen, cell-based, poly I:C stimulus, luciferase, 10K MLSCN set (AID 602277). Particulars: HEK293-TLR3 RL24 IRF3 luciferase reporter, at 10 µM, stronger effect = higher value. In general terms: A reporter such as luciferase makes a cellular process visible.

One may read the inhibition as the relative decrease from the control value, in per cent.

Voltage-gated potassium channel subunit beta-2 (Rattus norvegicus), sequence (P62483 whole entry, looked up): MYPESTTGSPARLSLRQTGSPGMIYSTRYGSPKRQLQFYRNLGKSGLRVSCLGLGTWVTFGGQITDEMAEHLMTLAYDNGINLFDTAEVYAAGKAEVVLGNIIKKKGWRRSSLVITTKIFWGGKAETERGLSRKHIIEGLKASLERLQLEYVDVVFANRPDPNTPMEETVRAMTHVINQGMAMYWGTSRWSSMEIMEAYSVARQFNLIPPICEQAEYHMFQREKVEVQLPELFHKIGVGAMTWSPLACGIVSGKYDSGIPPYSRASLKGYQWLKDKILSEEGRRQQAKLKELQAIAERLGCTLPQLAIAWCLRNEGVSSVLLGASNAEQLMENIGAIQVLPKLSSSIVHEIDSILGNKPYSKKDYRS

`Cc1cc(N2CCN(C)CC2)nc(N2CCOCC2)n1`: the cell count in experiment [1] worked out at 692. The inhibition was -9.4% (inactive) in experiment [1], -24.5% (inactive) in experiment [3], -2.65% (inactive) in experiment [7] and 25.9% (inactive) in experiment [8]. The inhibition of aggregation in experiment [2] was -6.8% (inactive). For the same compound, the nuclei count in experiment [2] worked out at 125%; in experiment [3], 109%. For the same compound, the fluorescence slope in experiment [4] was -0.425 (inactive). For the same compound, the NADPH fluorescence slope in experiment [5] was -4.1e-05 (inactive). Moreover, the slope in experiment [6] is 0.00311 (inactive).
For the compound `CCC(C)OC(=O)c1[nH]c2c(c1C)C(=O)CC(c1ccc(N(C)C)cc1)C2` (centres undefined), the cell count in experiment [1] is 717. For the same compound, the inhibition in experiment [1] was -3.2% (inactive); in experiment [3], -31.4% (inactive); in experiment [7], -57.4% (inactive); in experiment [8] it was -143% (inactive). Also, in experiment [2], the inhibition of aggregation was -40.7% (inactive). For the same compound, the nuclei count in experiment [2] turned out to be 108%; in experiment [3], 125%. In addition, the fluorescence slope in experiment [4] is -0.506 (inactive). In experiment [5], the NADPH fluorescence slope is -3.4e-06 (inactive). Also, in experiment [6], the slope was 0.00616 (inactive).
For `COc1ccc(CCNC(=O)CN(c2ccccc2OC)S(C)(=O)=O)cc1`, in experiment [1], the cell count amounted to 723. Besides, the inhibition was -3.4% (inactive) in experiment [1], -41.9% (inactive) in experiment [3], 15.7% (inactive) in experiment [7] and 27.5% (inactive) in experiment [8]. Moreover, in experiment [2], the inhibition of aggregation is 33.6% (inactive). The nuclei count in experiment [2] amounted to 87.7%; in experiment [3] it was 98.4%. Also, the fluorescence slope in experiment [4] was -0.427 (inactive). Moreover, the NADPH fluorescence slope in experiment [5] was -0.000127 (inactive). Moreover, the slope in experiment [6] is 0.00571 (inactive).
Consider `O=C(NCc1ccccc1)C1CCCN(S(=O)(=O)c2cccnc2)C1` (centres undefined), for which the cell count in experiment [1] came out at 230. The inhibition is -0.7% (inactive) in experiment [1], -59.6% (inactive) in experiment [3], 5.96% (inactive) in experiment [7] and 11% (inactive) in experiment [8]. The inhibition of aggregation in experiment [2] is 0.8% (inactive). In addition, the nuclei count turned out to be 92.5% in experiment [2] and 98.3% in experiment [3]. For the same compound, the fluorescence slope in experiment [4] was -0.549 (inactive). In addition, the NADPH fluorescence slope in experiment [5] was -1.4e-05 (inactive). For the same compound, in experiment [6], the slope is 0.0054 (inactive).
Consider `Cc1ccc(S(=O)(=O)N2CCN(C(=O)CSC3CCCC3)CC2)c(C)c1`, for which the cell count in experiment [1] turned out to be 318. In addition, the inhibition in experiment [1] is 3.7% (inactive); in experiment [3], -425% (inactive); in experiment [7], 17.2% (inactive); in experiment [8], 14.9% (inactive). Further, in experiment [2], the inhibition of aggregation was -0.7% (inactive). Moreover, the nuclei count in experiment [2] was found to be 93.6%; in experiment [3] it was 110%. The fluorescence slope in experiment [4] was -0.482 (inactive). The NADPH fluorescence slope in experiment [5] was 4.3e-06 (inactive). Further, the slope in experiment [6] is 0.00451 (inactive).
On to `Cc1ccc(S(=O)(=O)N2CCCC(C(=O)NC3=NCCS3)C2)cc1` (centres undefined), for which the cell count in experiment [1] was 306. The inhibition in experiment [1] was 7.4% (inactive); in experiment [3], -27.5% (inactive); in experiment [7], 14.7% (inactive); in experiment [8], 13.5% (inactive). The inhibition of aggregation in experiment [2] is -0.7% (inactive). For the same compound, the nuclei count came to 111% in experiment [2] and 106% in experiment [3]. In addition, the fluorescence slope in experiment [4] is -0.601 (inactive). In addition, the NADPH fluorescence slope in experiment [5] is -3.9e-05 (inactive). The slope in experiment [6] is 0.00373 (inactive).
For `CCC(C(=O)Nc1ccccc1C(=O)N1CCCC1)N1C(=O)c2ccccc2C1=O` (centres undefined), the cell count in experiment [1] came out at 623. In addition, the inhibition was 16.8% (inactive) in experiment [1], -112% (inactive) in experiment [3], 4.49% (inactive) in experiment [7] and 15.4% (inactive) in experiment [8]. For the same compound, the inhibition of aggregation in experiment [2] is -16.8% (inactive). The nuclei count in experiment [2] came out at 109%; in experiment [3], 112%. The fluorescence slope in experiment [4] is -0.356 (inactive). Moreover, the NADPH fluorescence slope in experiment [5] is 9.2e-06 (inactive). The slope in experiment [6] was 0.0034 (inactive).
In the case of `CC1(C)CN=C(N2CCN(c3ncnc4sc5c(c34)CCCC5)CC2)S1`, in experiment [1], the cell count turned out to be 395. For the same compound, the inhibition was 4.1% (inactive) in experiment [1], -28.7% (inactive) in experiment [3], 6.95% (inactive) in experiment [7] and 5.35% (inactive) in experiment [8]. Further, in experiment [2], the inhibition of aggregation was -0.4% (inactive). For the same compound, the nuclei count in experiment [2] came out at 80.5%; in experiment [3] it was 113%. The fluorescence slope in experiment [4] was -0.379 (inactive). Further, the NADPH fluorescence slope in experiment [5] is -4.9e-05 (inactive). In experiment [6], the slope is 0.0035 (inactive).
As for `Cc1ccc2cc(CN(CC3CCCO3)S(=O)(=O)c3ccc4c(c3)OCCO4)c(=O)[nH]c2c1C` (centres undefined), the cell count in experiment [1] worked out at 478. The inhibition is 2.4% (inactive) in experiment [1], -42.1% (inactive) in experiment [3], 3.97% (inactive) in experiment [7] and -19.6% (inactive) in experiment [8]. The inhibition of aggregation in experiment [2] is 8.6% (inactive). Further, the nuclei count in experiment [2] came out at 110%; in experiment [3], 135%. Also, the fluorescence slope in experiment [4] is -0.391 (inactive). The NADPH fluorescence slope in experiment [5] is -8.2e-06 (inactive). The slope in experiment [6] is 0.00544 (inactive).
Take `C#CC1(O)CC(C)N(C)C(C)C1` (centres undefined): in experiment [1], the cell count stood at 266. Besides, the inhibition in experiment [1] was -0.3% (inactive); in experiment [3], -76% (inactive); in experiment [7] it was 11% (inactive); in experiment [8] it was 17.2% (inactive). In experiment [2], the inhibition of aggregation is 41.8% (active). Also, the nuclei count in experiment [2] came to 71.2%; in experiment [3], 186%. Further, the fluorescence slope in experiment [4] was -0.606 (inactive). For the same compound, the NADPH fluorescence slope in experiment [5] is 3.5e-06 (inactive). The slope in experiment [6] was 0.00632 (inactive).
As to `CC(=O)NC1CC2CCCC(C1)N2CC(=O)Nc1ccccc1` (centres undefined), the cell count in experiment [1] is 302. The inhibition in experiment [1] was 9.6% (inactive); in experiment [3] it was 26.1% (inactive); in experiment [7] it was -13.6% (inactive); in experiment [8], -5.22% (inactive). Further, the inhibition of aggregation in experiment [2] is 3.9% (inactive). The values for the nuclei count in experiment [2] and in experiment [3] were 89.5% and 93.9%, respectively. Further, in experiment [4], the fluorescence slope is -0.565 (inactive). Also, the NADPH fluorescence slope in experiment [5] was -2.4e-05 (inactive). For the same compound, the slope in experiment [6] is 0.00646 (inactive).
Take `Cc1cc(C)c2c(n1)nn1c(NCCCN3CCOCC3)cc(C)nc21`: the cell count in experiment [1] was 484. For the same compound, the inhibition in experiment [1] was -4.5% (inactive); in experiment [3], -19.1% (inactive); in experiment [7], 8.42% (inactive); in experiment [8] it was 21.2% (inactive). In addition, the inhibition of aggregation in experiment [2] is 11.5% (inactive). Also, the nuclei count in experiment [2] is 119%; in experiment [3], 114%. The fluorescence slope in experiment [4] was -0.509 (inactive). Further, in experiment [5], the NADPH fluorescence slope is -1.9e-05 (inactive). Moreover, the slope in experiment [6] is 0.00545 (inactive).
Take `CCn1c(SCC(=O)N2CCN(c3ccc(Cl)cc3)CC2)nc2ccccc2c1=O`: the cell count in experiment [1] stood at 324. Also, the inhibition in experiment [1] was 8.1% (inactive); in experiment [3], -184% (inactive); in experiment [7] it was -8.17% (inactive); in experiment [8], -12.7% (inactive). In addition, the inhibition of aggregation in experiment [2] was 19.7% (inactive). For the same compound, the nuclei count turned out to be 83.7% in experiment [2] and 102% in experiment [3]. Moreover, the fluorescence slope in experiment [4] was -0.545 (inactive). In experiment [5], the NADPH fluorescence slope is 4e-05 (inactive). Further, the slope in experiment [6] is 0.00578 (inactive).
In the case of `COc1ccc(N(C(=O)c2ccco2)S(=O)(=O)c2cc(OC)ccc2OC)cc1`, in experiment [1], the cell count stood at 568. The inhibition was 4.3% (inactive) in experiment [1], 25.3% (inactive) in experiment [3], 8.61% (inactive) in experiment [7] and 20.5% (inactive) in experiment [8]. Further, the inhibition of aggregation in experiment [2] is 7.3% (inactive). For the same compound, the values for the nuclei count in experiment [2] and in experiment [3] were 97.7% and 93.2%, respectively. For the same compound, the fluorescence slope in experiment [4] was -0.343 (inactive). Further, the NADPH fluorescence slope in experiment [5] was 9.2e-06 (inactive). Further, the slope in experiment [6] is 0.00421 (inactive).
